Screen size: about 13,000 compounds; about 3,200 (25%) showed an effect of 50% or more. Some of the results follow.
system: P. falciparum stage V gametocytes; design: BacTiter-Glo ATP luminescence viability of purified stage V gametocytes in 384-well plates, per cent inhibition versus DMSO; conditions: 48 h, 5 µM; inhibitor

Structure (SMILES)	% Inhibition [%]
NCc1cccc(-c2ccc3ccnc(N)c3c2)c1 [TCMDC-136889]	55.02
CN(C)CCOc1cccc(NC(=O)Nc2ccc(-c3ccccc3)cc2)c1 [TCMDC-139537]	22.41
O=C(NC1CCN(Cc2ccc3c(c2)OCCO3)CC1)c1ccc(-c2cccc(Cl)c2)s1 [TCMDC-134338]	2.147
Cc1cccc2nc(-c3ccc(-c4ccc(CN5CCC(CO)CC5)cc4)s3)[nH]c12.O=C(O)C(F)(F)F [TCMDC-133128]	-12.48
CN1CCN(c2ccnc3ccc(NC(=O)Nc4cccc5c(C#N)cccc45)cc23)CC1 [TCMDC-139344]	-1.771
Brc1ccsc1-c1nc(NC2CCN(Cc3ccccc3)CC2)no1 [TCMDC-134188]	10.75
CC(C)CNCc1cccc(-c2cccc(CN(CCCN3CCN(C)CC3)C(=O)CCC3CCCC3)c2)c1 [TCMDC-140554]	109.3
Cc1cc(NC(=O)N=C(N)N)ccc1Cl [TCMDC-137470]	23.53
COc1ccc2c(c1)[nH]c1c(C=Cc3ccccc3)nccc12 [TCMDC-125877]	-0.575
CC(C)(C)c1ccc2nc(-c3ccc(/C=C/C(=O)NCc4ccc(Cl)c(Cl)c4)cc3)[nH]c2c1 [TCMDC-140457]	61.32
O=C(/C=C/c1ccc(Cl)c(Cl)c1)NCCCCCN1CCC(NC(=O)Nc2ccccc2Cl)CC1 [TCMDC-135710]	-61.78
CC1(C)CN2CCCC2c2cc(NC(=O)/C=C/c3ccccc3Cl)ccc21 (centres unmarked) [TCMDC-139348]	26.85
CC(=O)Oc1ccc(C(=O)Oc2ccccc2C#CC#N)cc1OC(C)=O [TCMDC-138111]	22.32
O=C(O)C1CC(=O)N(c2ccc(Cl)cc2)C1 (stereo not drawn) [TCMDC-125862]	2.166
Clc1ccc(-n2cnc3c(Nc4ccc(Oc5ccccc5)cc4)ncnc32)cc1Cl [TCMDC-138209]	88.06
Cc1ccc(Cl)c2sc(N3CCN(C(=O)c4ccc([N+](=O)[O-])o4)CC3)nc12 [TCMDC-124311]	95.54
Cc1ncccc1-c1cccc2c(NC(=O)Nc3ccc4nccc(N5CCN(C)CC5)c4c3)cccc12 [TCMDC-139369]	-6.373
CCc1[nH]nc(C(=O)Nc2cccc(N3CCCC3)c2)c1C [TCMDC-124845]	-34.24
CO/N=C(\C)c1ccc2c(c1)CCN(CCC1CCC(NC(=O)/C=C/c3ccc(F)cc3)CC1)CC2 (centres unmarked) [TCMDC-139922]	-74.19
Cc1cccc2[nH]c(-c3cccc(-c4ccc(NC(=O)Cc5ccccn5)cc4)c3)nc12 [TCMDC-132178]	-17.95
CS(=O)(=O)c1ccc(-c2cncc(Cl)n2)cc1 [TCMDC-135191]	20.05

Structure (SMILES)	% Inhibition [%]
Cc1cccnc1CNc1nccc2c(C)c(C)[nH]c12 [TCMDC-134148]	-85.57
COc1ccc2nccc([C@@H](O)CN3CCC(NCc4cc5ccccc5[nH]4)CC3)c2n1 [TCMDC-140670]	14.92
CC(C)NCc1cccc(-c2ccc(NS(=O)(=O)c3cccc4cccnc34)cc2)c1 [TCMDC-136480]	43.51
O=C(Nc1cc(Cl)cc(Cl)c1)N[C@H]1CCN(CCCCCNC(=O)C2CC2c2ccc(Cl)c(Cl)c2)C1 (stereo partly drawn) [TCMDC-136273]	86.02
Cc1nc2nc(N)nc(N)c2c(C)c1Cc1c(Cl)cccc1Cl [TCMDC-137638]	65.23
O=C1C2=C(Nc3ccccc3SC2c2ccccc2)c2ccccc21 (centres unmarked) [TCMDC-123496]	22.47
CC(=O)Nc1ccc(C(=O)Nc2ccc(-c3csc(-c4nc5ccccc5[nH]4)c3)cc2)cn1 [TCMDC-132393]	4.532
O=C(NCc1cccc(C(F)(F)F)c1)[C@@H]1CCCN1C(=O)c1ccc(O)c(-c2ccc(Cl)c(Cl)c2)c1 [TCMDC-140832]	33.81
O=C1CSc2ccc(CNC3CCN(CCc4c(Cl)cnc5ccc(F)cc45)CC3)nc2N1 [TCMDC-141960]	55.74
CO/C(=C\C=C\c1cc2cc(Cl)c(Cl)cc2[nH]1)C(=O)NC1CC(C)N(C)C(C)C1 (centres unmarked) [TCMDC-139085]	-67.29
Oc1ccc2nc(Nc3ccccc3)nc(NCCc3ccccc3)c2c1 [TCMDC-138404]	68.97
COc1ccc2c(NN=Cc3cccnc3)cc(C)nc2c1 [TCMDC-142037]	80.26
Cn1c(NC(=O)C2CCC(CNC(=O)c3ccc(O)c(-c4ccc(Cl)c(Cl)c4)c3)CC2)nc2ccccc21 (stereo not drawn) [TCMDC-140897]	13.96
NC(N)=Nc1ccc(OCCCCCOc2ccc(N=C(N)N)cc2)cc1 [TCMDC-137482]	39.96
CN1CCN(CC(=O)Nc2cccc(-c3cccc(-c4nc5ccccc5[nH]4)c3)c2)CC1 [TCMDC-136972]	82.82
COc1cc2nccc(Nc3cc(C)cc(O)c3)c2cc1OC.Cl [TCMDC-138196]	-1.594
Cc1cc2ccc(CNCCc3ccccc3Br)cc2nc1N [TCMDC-138094]	34.17
COc1ccc2ncc(C)c(CCN3CCC(NCc4ccc5c(n4)NC(=O)CS5)CC3)c2c1 [TCMDC-134648]	44.1
C=CCn1c(Sc2ccc(C#N)c([N+](=O)[O-])c2)nnc1-c1cccc(Cl)c1 [TCMDC-135595]	80.55
COc1ccc2nc3cc(Cl)ccc3c(Nc3ccc(Oc4ccc(Nc5c6ccc(Cl)cc6nc6ccc(OC)cc56)cc4)cc3)c2c1.Cl [TCMDC-137674]	-12.74
